# Target: Insulin receptor (Homo sapiens) (UniProt P06213)
# Conditions: at 0.1 µM
# Insulin receptor (Homo sapiens), sequence (P06213 28-758 limits assumed): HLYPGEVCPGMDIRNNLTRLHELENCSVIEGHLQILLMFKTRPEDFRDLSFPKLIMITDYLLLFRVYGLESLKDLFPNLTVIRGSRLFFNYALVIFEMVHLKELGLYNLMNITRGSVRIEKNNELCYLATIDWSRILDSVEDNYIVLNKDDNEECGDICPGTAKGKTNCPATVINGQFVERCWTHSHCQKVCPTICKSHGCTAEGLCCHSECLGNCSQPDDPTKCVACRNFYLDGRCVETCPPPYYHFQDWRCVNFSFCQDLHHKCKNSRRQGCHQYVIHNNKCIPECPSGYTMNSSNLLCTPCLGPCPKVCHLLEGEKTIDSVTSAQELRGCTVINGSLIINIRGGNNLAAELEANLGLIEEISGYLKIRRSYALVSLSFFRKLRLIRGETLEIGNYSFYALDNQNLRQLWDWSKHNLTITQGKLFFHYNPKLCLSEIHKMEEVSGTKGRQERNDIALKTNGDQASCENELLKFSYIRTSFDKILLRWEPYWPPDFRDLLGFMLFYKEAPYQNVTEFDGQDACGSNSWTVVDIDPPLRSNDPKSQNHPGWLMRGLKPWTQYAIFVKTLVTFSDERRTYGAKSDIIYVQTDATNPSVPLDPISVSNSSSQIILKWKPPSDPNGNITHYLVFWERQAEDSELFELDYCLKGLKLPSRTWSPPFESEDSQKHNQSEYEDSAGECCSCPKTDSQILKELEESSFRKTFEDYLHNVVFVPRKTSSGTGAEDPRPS
# Insulin receptor (Homo sapiens), sequence (P06213 763-1382 limits assumed): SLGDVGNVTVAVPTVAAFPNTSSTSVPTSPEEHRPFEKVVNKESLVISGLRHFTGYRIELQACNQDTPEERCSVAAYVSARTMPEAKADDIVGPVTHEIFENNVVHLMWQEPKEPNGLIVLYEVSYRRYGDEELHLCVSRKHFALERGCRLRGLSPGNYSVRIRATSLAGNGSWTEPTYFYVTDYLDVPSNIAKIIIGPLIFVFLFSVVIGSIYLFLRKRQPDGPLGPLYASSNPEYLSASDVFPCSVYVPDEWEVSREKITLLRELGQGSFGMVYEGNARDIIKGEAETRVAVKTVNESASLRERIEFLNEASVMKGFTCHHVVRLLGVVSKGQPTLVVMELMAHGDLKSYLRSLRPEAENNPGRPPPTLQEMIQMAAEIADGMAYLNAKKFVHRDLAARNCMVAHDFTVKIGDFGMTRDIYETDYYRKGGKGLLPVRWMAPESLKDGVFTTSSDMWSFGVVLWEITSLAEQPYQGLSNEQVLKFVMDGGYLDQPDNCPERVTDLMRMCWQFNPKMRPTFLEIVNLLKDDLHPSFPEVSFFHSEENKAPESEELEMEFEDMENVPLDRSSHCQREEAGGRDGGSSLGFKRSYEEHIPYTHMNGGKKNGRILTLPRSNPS
row,Structure (SMILES),inhibition [%]
1,ON=C1CCc2cc(-c3nc(C4CCNCC4)[nH]c3-c3ccncc3)ccc21,1.61
2,CS(=O)(=O)Nc1cccc(-c2ccc3c(NC(=O)C4CC4)n[nH]c3c2)c1,2.96
3,NS(=O)(=O)c1ccc(-c2cc3ccncc3cc2OCc2ccccc2)cc1,4.34
4,[O-][S+]1CCN(Cc2ccc(-c3ccc4ncnc(Nc5ccc(OCc6ccccc6)c(Cl)c5)c4c3)o2)CC1,2
5,N#Cc1c(NC(=O)c2ccccc2F)sc2c1CCCC2,1.34
6,COc1cc2ncn(-c3cc(OCc4ccccc4S(C)(=O)=O)c(C#N)s3)c2cc1OC,5.14
7,NC(=O)c1cccc(Nc2nccc(Nc3cccc(F)c3)n2)c1,4.46
8,CN(C)C(=O)O[C@H]1CN[C@H](C#Cc2cc3ncnc(Nc4ccc(OCc5cccc(F)c5)c(Cl)c4)c3s2)C1,4.02
9,Cc1ccc(NC(=O)CC2CC2)cc1-c1ccc(C(=O)NCC2CC2)cc1,2.71
10,CN(C)c1cc2c(Nc3ccc4c(cnn4Cc4ccccc4)c3)ncnc2cn1,5.08
11,CN(c1ccc(NC(=O)Nc2ccc(OC(F)(F)F)cc2)cc1)c1ccnc(Nc2cccc(S(N)(=O)=O)c2)n1,1.9
12,CCS(=O)(=O)c1ccc(OC)c(Nc2ncc(-c3cccc(OC)c3)o2)c1,0.3
13,COc1cc(Nc2nccc(-c3cnn4ncccc34)n2)cc(OC)c1,12.3
14,O=C1Nc2ccc(-c3cccnc3)cc2C1=Cc1cc(Br)c(O)c(Br)c1,3.63
15,CN(C)C(=O)O[C@@H]1CN[C@@H](C#Cc2cc3ncnc(Nc4ccc(OCc5cccc(F)c5)c(Cl)c4)c3s2)C1,0.78
16,Cc1nc(-c2ccccc2)n2nc(NCCCN3CCOCC3)ncc12,0.32
17,COc1cc(/C=N/Nc2ncnc3c2cnn3C(C)C)ccc1O,2.75

row,Structure (SMILES),inhibition [%]
1,COc1cccc(-n2nc(C)c3c(N/N=C(\C)c4ccncc4)ncnc32)c1,2.42
2,Cc1ccc2c(-c3ccnc(Nc4ccc5c(c4)OCCO5)n3)c(-c3ccc(C(F)(F)F)cc3)nn2n1,-0.36
3,COc1cc2ncnc(Nc3ccc4c(cnn4Cc4ccccc4)c3)c2cc1OC,2.75
4,Cc1ccc2c(-c3ccnc(Nc4cccc(C(F)(F)F)c4)n3)c(-c3ccccc3)nn2n1,8.09
5,Cc1cc(O)cc(C)c1/C=C/c1cncc(C(=O)N(C)C)c1,2.68
6,Nc1ccc(C#Cc2cncnc2Nc2ccc(OCc3cccc(F)c3)c(Cl)c2)cc1,1.22
7,Nc1nccc(-c2c(-c3ccc(F)cc3)ncn2CCCN2CCOCC2)n1,0.02
8,N#Cc1cccc(Nc2nccc(-c3cnn4ncccc34)n2)c1,9.03
9,NC(=O)c1sc(-n2cnc3ccccc32)cc1OCc1ccccc1Br,3.07
10,CCS(=O)(=O)c1ccc(OC)c(Nc2nccc(N(C)c3ccc4c(C)n[nH]c4c3)n2)c1,3.36
11,O=C(Nc1ccc(Oc2ccc3[nH]c(NC(=O)c4ccco4)nc3c2)cc1)Nc1cc(C(F)(F)F)ccc1F,1.23
12,COC(=O)c1ccc2c(c1)C(=Cc1cc(Br)c(O)c(Br)c1)C(=O)N2,3.96
13,CCOc1nccc2c1nc(-c1nonc1N)n2CC,0.75
14,COC(=O)Nc1nc2cc(Oc3ccc(NC(=O)Nc4cccc(Br)c4)cc3)ccc2[nH]1,1.48
15,CCn1c(-c2nonc2N)nc2c(C#CC(C)(C)O)nc(OCCNC)cc21,6.39
16,NS(=O)(=O)c1cccc(-c2cc3ccncc3cc2OCc2ccccc2)c1,2.6
17,NS(=O)(=O)c1ccc(N/N=C2\C(=O)Nc3ccc(Cl)cc32)cc1,1.04

# Target: Insulin receptor (Homo sapiens) (UniProt P06213)
# Conditions: at 1 µM
row,Structure (SMILES),inhibition [%]
1,ON=C1CCc2cc(-c3nc(C4CCNCC4)[nH]c3-c3ccncc3)ccc21,-0.75
2,CS(=O)(=O)Nc1cccc(-c2ccc3c(NC(=O)C4CC4)n[nH]c3c2)c1,4.14
3,NS(=O)(=O)c1ccc(-c2cc3ccncc3cc2OCc2ccccc2)cc1,5.38
4,[O-][S+]1CCN(Cc2ccc(-c3ccc4ncnc(Nc5ccc(OCc6ccccc6)c(Cl)c5)c4c3)o2)CC1,3.55
5,N#Cc1c(NC(=O)c2ccccc2F)sc2c1CCCC2,-1.12
6,COc1cc2ncn(-c3cc(OCc4ccccc4S(C)(=O)=O)c(C#N)s3)c2cc1OC,5.1
7,NC(=O)c1cccc(Nc2nccc(Nc3cccc(F)c3)n2)c1,21.1
8,CN(C)C(=O)O[C@H]1CN[C@H](C#Cc2cc3ncnc(Nc4ccc(OCc5cccc(F)c5)c(Cl)c4)c3s2)C1,3.06
9,Cc1ccc(NC(=O)CC2CC2)cc1-c1ccc(C(=O)NCC2CC2)cc1,5.25
10,CN(C)c1cc2c(Nc3ccc4c(cnn4Cc4ccccc4)c3)ncnc2cn1,6.13
11,CN(c1ccc(NC(=O)Nc2ccc(OC(F)(F)F)cc2)cc1)c1ccnc(Nc2cccc(S(N)(=O)=O)c2)n1,2.39
12,CCS(=O)(=O)c1ccc(OC)c(Nc2ncc(-c3cccc(OC)c3)o2)c1,5.78
13,COc1cc(Nc2nccc(-c3cnn4ncccc34)n2)cc(OC)c1,70
14,O=C1Nc2ccc(-c3cccnc3)cc2C1=Cc1cc(Br)c(O)c(Br)c1,0.1
15,CN(C)C(=O)O[C@@H]1CN[C@@H](C#Cc2cc3ncnc(Nc4ccc(OCc5cccc(F)c5)c(Cl)c4)c3s2)C1,1.75
16,Cc1nc(-c2ccccc2)n2nc(NCCCN3CCOCC3)ncc12,2.69
17,COc1cc(/C=N/Nc2ncnc3c2cnn3C(C)C)ccc1O,2.59

row,Structure (SMILES),inhibition [%]
1,COc1cccc(-n2nc(C)c3c(N/N=C(\C)c4ccncc4)ncnc32)c1,0.25
2,Cc1ccc2c(-c3ccnc(Nc4ccc5c(c4)OCCO5)n3)c(-c3ccc(C(F)(F)F)cc3)nn2n1,1.45
3,COc1cc2ncnc(Nc3ccc4c(cnn4Cc4ccccc4)c3)c2cc1OC,3.75
4,Cc1ccc2c(-c3ccnc(Nc4cccc(C(F)(F)F)c4)n3)c(-c3ccccc3)nn2n1,24.8
5,Cc1cc(O)cc(C)c1/C=C/c1cncc(C(=O)N(C)C)c1,0.32
6,Nc1ccc(C#Cc2cncnc2Nc2ccc(OCc3cccc(F)c3)c(Cl)c2)cc1,2.12
7,Nc1nccc(-c2c(-c3ccc(F)cc3)ncn2CCCN2CCOCC2)n1,3.74
8,N#Cc1cccc(Nc2nccc(-c3cnn4ncccc34)n2)c1,40.9
9,NC(=O)c1sc(-n2cnc3ccccc32)cc1OCc1ccccc1Br,5.25
10,CCS(=O)(=O)c1ccc(OC)c(Nc2nccc(N(C)c3ccc4c(C)n[nH]c4c3)n2)c1,4.35
11,O=C(Nc1ccc(Oc2ccc3[nH]c(NC(=O)c4ccco4)nc3c2)cc1)Nc1cc(C(F)(F)F)ccc1F,1.66
12,COC(=O)c1ccc2c(c1)C(=Cc1cc(Br)c(O)c(Br)c1)C(=O)N2,3.99
13,CCOc1nccc2c1nc(-c1nonc1N)n2CC,-1.17
14,COC(=O)Nc1nc2cc(Oc3ccc(NC(=O)Nc4cccc(Br)c4)cc3)ccc2[nH]1,5.63
15,CCn1c(-c2nonc2N)nc2c(C#CC(C)(C)O)nc(OCCNC)cc21,5.58
16,NS(=O)(=O)c1cccc(-c2cc3ccncc3cc2OCc2ccccc2)c1,4.4
17,NS(=O)(=O)c1ccc(N/N=C2\C(=O)Nc3ccc(Cl)cc32)cc1,2.77

# From ChEMBL document CHEMBL1961873, “Compounds: GSK PKIS; Assays: Nanosyn kinase panel” (2012)
